Results filed as inconclusive are left out. Entries that show only a call come without a potency. Calls of active or inactive are those of the source. Unless noted, calls come from the whole dose curve; as a rule, active = well fitted curve in the direction sought with a large enough effect in the repeat runs; inconclusive = weak or mixed curves; inactive = no such curve, though single readings can be large; an effect the other way counts as inactive or inconclusive.
Assays:
[1] = test system: thyroid hormone receptor (rat, GH3 cells); assay: qHTS assay to identify small molecule agonists of the thyroid receptor (TR) signaling pathway (AID 743066; calls by dose curve); settings: GH3.TRE-Luc cells, TR agonist luciferase, 24 h; series mostly up to 83.9 µM
[2] = qHTS assay to identify small molecule antagonists of the estrogen receptor alpha (ER-alpha) signaling pathway - cell viability counter screen (AID 743074; calls by dose curve;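 note: HEK293 cells carrying ER-alpha-UAS-bla reporter stimulated with 17beta-estradiol; nearly all actives have a fitted effect of over 45% in size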); settings: ERalpha-bla HEK293 viability, CellTiter-Glo luminescence, 18 h; series mostly up to 69.4 µM
[3] = qHTS assay to identify small molecule antagonists of the estrogen receptor alpha (ER-alpha) signaling pathway using the BG1 cell line - cell viability counter screen (AID 743081); settings: BG1Luc4E2 viability, CellTiter-Fluor, 22 h; series mostly up to 70.3 µM;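 note: compound given together with 17beta-estradiol as the ER stimulus; nearly all actives have a fitted effect of over 45% in size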
Aromatase (Homo sapiens) = Aromatase (Homo sapiens) (UniProt P11511); assay: qHTS assay to identify aromatase inhibitors (AID 743083); settings: MCF-7 aro ERE, testosterone-driven ERE luciferase, 24 h; series mostly up to 70.3 µM; note: nearly all actives have a fitted effect of over 55% in size; note: potency is the fitted concentration of half-maximal effect
Aromatase (Homo sapiens), sequence (P11511 whole entry, looked up): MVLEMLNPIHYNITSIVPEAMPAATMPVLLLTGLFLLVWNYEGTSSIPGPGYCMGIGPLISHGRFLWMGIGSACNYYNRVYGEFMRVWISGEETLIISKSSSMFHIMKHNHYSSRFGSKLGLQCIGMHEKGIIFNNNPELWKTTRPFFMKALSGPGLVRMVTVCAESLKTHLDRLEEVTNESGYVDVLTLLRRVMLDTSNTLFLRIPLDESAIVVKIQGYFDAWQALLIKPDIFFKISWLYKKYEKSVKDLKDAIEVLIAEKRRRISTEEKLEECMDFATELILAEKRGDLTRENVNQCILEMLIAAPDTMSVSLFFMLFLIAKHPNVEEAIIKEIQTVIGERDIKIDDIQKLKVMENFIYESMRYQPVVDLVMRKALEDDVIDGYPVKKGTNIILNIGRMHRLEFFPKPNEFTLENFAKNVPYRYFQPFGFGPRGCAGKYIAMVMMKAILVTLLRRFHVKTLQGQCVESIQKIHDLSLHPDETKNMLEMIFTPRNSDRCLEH

[4] = qHTS assay to identify aromatase inhibitors - cell viability counter screen (AID 743084); settings: MCF-7 aro ERE viability, CellTiter-Fluor, 24 h; series mostly up to 70.3 µM;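 note: cells stimulated with testosterone during compound exposure; nearly all actives have a fitted effect of over 55% in size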; note: potency is the fitted concentration of half-maximal effect
[5] = molecular target: Aryl hydrocarbon receptor (Homo sapiens) (UniProt P35869); assay: qHTS assay to identify small molecule that activate the aryl hydrocarbon receptor (AhR) signaling pathway (AID 743085); settings: HepG2 AhR-luc (HG2L7.5c1), luciferase, 24 h; series mostly up to 70.3 µM; note: nearly all actives have a fitted effect of over 15% in size; note: potency is the fitted concentration of half-maximal effect;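 for activation: HG2L7.5c1 human HepG2 liver cells with stably integrated DRE-driven firefly reporter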
Aryl hydrocarbon receptor (Homo sapiens), sequence (P35869 whole entry, looked up): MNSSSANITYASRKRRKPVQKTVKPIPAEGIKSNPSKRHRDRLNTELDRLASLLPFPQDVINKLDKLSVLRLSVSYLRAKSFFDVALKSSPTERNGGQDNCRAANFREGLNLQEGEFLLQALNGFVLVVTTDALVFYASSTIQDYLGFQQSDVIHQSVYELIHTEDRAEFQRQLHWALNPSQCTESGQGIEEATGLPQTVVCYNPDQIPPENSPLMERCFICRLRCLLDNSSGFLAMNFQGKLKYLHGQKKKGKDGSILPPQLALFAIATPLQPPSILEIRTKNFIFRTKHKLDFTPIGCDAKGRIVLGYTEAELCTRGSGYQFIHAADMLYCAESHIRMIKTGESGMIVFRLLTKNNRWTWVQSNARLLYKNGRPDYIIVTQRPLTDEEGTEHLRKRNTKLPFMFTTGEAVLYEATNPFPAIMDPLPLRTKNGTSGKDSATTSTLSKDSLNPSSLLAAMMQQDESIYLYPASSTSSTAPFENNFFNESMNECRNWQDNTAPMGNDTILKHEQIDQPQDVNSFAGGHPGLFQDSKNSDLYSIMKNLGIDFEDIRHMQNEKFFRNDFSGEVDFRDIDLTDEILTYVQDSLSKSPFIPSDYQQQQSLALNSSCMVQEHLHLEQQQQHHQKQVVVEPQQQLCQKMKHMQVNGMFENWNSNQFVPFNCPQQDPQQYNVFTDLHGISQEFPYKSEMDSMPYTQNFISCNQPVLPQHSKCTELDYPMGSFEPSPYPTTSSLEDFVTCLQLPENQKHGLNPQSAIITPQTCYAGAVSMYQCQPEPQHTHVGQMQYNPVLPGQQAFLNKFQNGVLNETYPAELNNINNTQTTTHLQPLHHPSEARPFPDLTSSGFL
Outline: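 HepG2 cells (HG2L7.5c1) stably carrying a firefly luciferase reporter driven by 20 dioxin responsive elements were exposed to compound for 24 h at 37C after a 5 h settling period; luminescence rise (ONE-Glo) indicated activation.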

[6] = qHTS assay to identify small molecule that activate the aryl hydrocarbon receptor (AhR) signaling pathway - cell viability counter screen (AID 743086); settings: HepG2-AhR-luc viability, CellTiter-Fluor, 24 h; series mostly up to 70.3 µM;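 note: HepG2 liver cells carrying the AhR DRE luciferase reporter; nearly all actives have a fitted effect of over 45% in size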
Outline: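 Cytotoxicity counter screen: CellTiter-Fluor signal (30 min, 37 C) in 4000 HepG2 cells/well carrying the DRE-luciferase reporter, following 24 h compound exposure at 37 C.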

[7] = molecular target: Peroxisome proliferator-activated receptor gamma (Homo sapiens) (UniProt P37231); assay: qHTS assay to identify small molecule agonists of the peroxisome proliferator-activated receptor gamma (PPARg) signaling pathway (AID 743094; active = well fitted activation curve with a large enough effect in the signal ratio in the repeat runs, not every such curve was filed as active; the % refers to the signal ratio); settings: HEK293H PPARg-UAS-bla, beta-lactamase FRET ratio, 17 h; series mostly up to 57 µM
Peroxisome proliferator-activated receptor gamma (Homo sapiens), sequence (P37231 whole entry, looked up): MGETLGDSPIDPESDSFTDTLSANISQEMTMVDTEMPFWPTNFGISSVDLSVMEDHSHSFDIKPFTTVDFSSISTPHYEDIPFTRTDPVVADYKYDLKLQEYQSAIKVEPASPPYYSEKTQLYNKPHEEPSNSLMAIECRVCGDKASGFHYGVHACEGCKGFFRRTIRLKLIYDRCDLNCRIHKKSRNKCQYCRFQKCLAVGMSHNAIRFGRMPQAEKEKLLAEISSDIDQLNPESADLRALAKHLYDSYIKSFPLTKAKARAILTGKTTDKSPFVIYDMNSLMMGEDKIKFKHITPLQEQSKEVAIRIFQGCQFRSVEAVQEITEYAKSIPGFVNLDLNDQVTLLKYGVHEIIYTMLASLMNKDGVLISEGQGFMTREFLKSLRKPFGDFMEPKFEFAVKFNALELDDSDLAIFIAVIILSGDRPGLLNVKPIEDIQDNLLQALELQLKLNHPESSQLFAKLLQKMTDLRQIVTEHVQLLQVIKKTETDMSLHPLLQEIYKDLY
Outline: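 Cell-based bla reporter, HEK293H background, PPARg-driven UAS. Pre-incubation 5 h, 37C, 5% CO2. Compound 17 h, 37C. Substrate 1 h RT; fluorescence.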

[8] = qHTS assay for small molecule agonists of the antioxidant response element (ARE) signaling pathway (AID 743202; active = well fitted activation curve with a large enough effect in the signal ratio in the repeat runs, not every such curve was filed as active; the % refers to the signal ratio; note: potency is the fitted concentration of half-maximal effect); settings: HepG2 ARE-bla reporter, beta-lactamase FRET, 16 h; series mostly up to 73.3 µM
Outline: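 After 16 hours of compound treatment at 37 C, HepG2 cells with a stably integrated ARE-driven beta-lactamase reporter were loaded 2 hours at room temperature with LiveBLAzer B/G FRET substrate and fluorescence intensity measured.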

[9] = qHTS assay for small molecule agonists of the antioxidant response element (ARE) signaling pathway - cell viability counter screen (AID 743203; calls by dose curve; note: nearly all actives have a fitted effect of over 55% in size; note: potency is the fitted concentration of half-maximal effect); settings: ARE-bla HepG2 viability, CellTiter-Glo luminescence, 16 h; series mostly up to 73.3 µM
Outline: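 Measured in the same wells as the beta-lactamase ARE reporter, this read-out is CellTiter-Glo luminescence from HepG2 ARE-bla cells given compounds for 16 hrs.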

[10] = qHTS assay for small molecule activators of the heat shock response signaling pathway - cell viability counter screen (AID 743209); settings: HSE-bla HeLa viability, CellTiter-Glo luminescence, 5 h; series mostly up to 62.6 µM; note: nearly all actives have a fitted effect of over 50% in size
Outline: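 Same-well multiplex: after 2.5 h room-temperature incubation with LiveBLAzer B/G substrate and fluorescence reading, CellTiter-Glo reagent was added to HSE-bla HeLa cells that had received compound for 5 h at 37 C; luminescence read after 30 min.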

[11] = qHTS assay for small molecule activators of the heat shock response signaling pathway (AID 743210; active = well fitted activation curve with a large enough effect in the signal ratio in the repeat runs, with a control signal flat, not every such curve was filed as active; the % refers to the signal ratio); settings: HeLa HSE-bla reporter, beta-lactamase ratio, 5 h; series mostly up to 62.6 µM
Outline: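 Compound exposure lasted 5 h at 37 C in HeLa cells carrying a heat-shock-element-driven beta-lactamase reporter. Read-out: fluorescence intensity after 2.5 h room-temperature loading with LiveBLAzer B/G FRET substrate.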

[12] = qHTS assay to identify small molecule agonists of the peroxisome proliferator-activated receptor delta (PPARd) signaling pathway - cell viability counter screen (AID 743211); settings: PPARd-bla HEK293H viability, CellTiter-Glo luminescence, 17 h; series mostly up to 62.6 µM; note: nearly all actives have a fitted effect of over 55% in size; note: potency is the fitted concentration of half-maximal effect
Outline: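 PPARd-bla HEK293H cells (UAS-beta-lactamase reporter) were treated with compounds for 17 h at 37 C. Viability was then read in the same wells by CellTiter-Glo luminescence after 30 min at room temperature.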

[13] = molecular target: Peroxisome proliferator-activated receptor delta (Homo sapiens) (UniProt Q03181); assay: qHTS assay to identify small molecule agonists of the peroxisome proliferator-activated receptor delta (PPARd) signaling pathway (AID 743212; calls by dose curve); settings: HEK293H PPARd-UAS-bla, beta-lactamase FRET ratio, 17 h; series mostly up to 62.6 µM
Peroxisome proliferator-activated receptor delta (Homo sapiens), sequence (Q03181 whole entry, looked up): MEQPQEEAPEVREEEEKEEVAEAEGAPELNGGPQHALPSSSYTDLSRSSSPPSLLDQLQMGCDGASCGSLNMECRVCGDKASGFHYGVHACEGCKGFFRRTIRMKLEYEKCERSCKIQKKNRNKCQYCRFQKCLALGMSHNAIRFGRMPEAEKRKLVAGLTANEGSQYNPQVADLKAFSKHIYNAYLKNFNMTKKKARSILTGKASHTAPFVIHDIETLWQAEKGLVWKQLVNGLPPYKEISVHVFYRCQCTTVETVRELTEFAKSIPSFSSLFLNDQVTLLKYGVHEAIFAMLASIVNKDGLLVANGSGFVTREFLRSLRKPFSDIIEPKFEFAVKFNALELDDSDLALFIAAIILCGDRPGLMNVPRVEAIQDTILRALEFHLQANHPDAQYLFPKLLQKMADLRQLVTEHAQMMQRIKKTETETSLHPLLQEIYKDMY
Outline: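 Beta-lactamase reporter readout: a ratiometric FRET signal from the LiveBLAzer substrate after 2 h at room temperature. Compound exposure at 37 °C in PPARδ-bla HEK293H cells driven by an upstream activator sequence.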

[14] = qHTS assay to identify small molecule antagonists of the peroxisome proliferator-activated receptor gamma (PPARg) signaling pathway - cell viability counter screen (AID 743194); settings: PPARg-bla HEK293H viability, CellTiter-Glo luminescence, 17 h, co-treated with 50 nM rosiglitazone; series mostly up to 62.6 µM; note: nearly all actives have a fitted effect of over 55% in size
Outline: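 Viability was measured as CellTiter-Glo luminescence in GeneBLAzer PPARg UAS-bla HEK293H cells. These cells had been exposed 17 h at 37 C to compounds together with rosiglitazone at 50 nM final, with the beta-lactamase readout taken in the same wells.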

[15] = molecular target: Peroxisome proliferator-activated receptor gamma (Homo sapiens) (UniProt P37231); assay: qHTS assay to identify small molecule antagonists of the peroxisome proliferator-activated receptor gamma (PPARg) signaling pathway (AID 743191; calls by dose curve; note: nearly all actives have a fitted effect of over 30% in size); settings: HEK293H PPARg-UAS-bla, beta-lactamase ratio, antagonist, 17 h; series mostly up to 62.6 µM
Outline: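 Beta-lactamase reporter under UAS control in HEK293H PPARg-bla cells; compound treatment 17 h at 37C. Read-out: fluorescence intensity after 1 h room-temperature incubation with LiveBLAzer B/G FRET substrate.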

[16] = molecular target: Estrogen receptor (Homo sapiens) (UniProt P03372); assay: qHTS assay to identify small molecule agonists of the estrogen receptor alpha (ER-alpha) signaling pathway (AID 743075; calls by dose curve;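 note: HEK293 GripTite cells with ER-alpha and UAS-driven beta-lactamase reporter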); settings: HEK293 ER-alpha-UAS-bla, beta-lactamase FRET ratio, 18 h; series mostly up to 70.1 µM
Estrogen receptor (Homo sapiens), sequence (P03372 whole entry, looked up): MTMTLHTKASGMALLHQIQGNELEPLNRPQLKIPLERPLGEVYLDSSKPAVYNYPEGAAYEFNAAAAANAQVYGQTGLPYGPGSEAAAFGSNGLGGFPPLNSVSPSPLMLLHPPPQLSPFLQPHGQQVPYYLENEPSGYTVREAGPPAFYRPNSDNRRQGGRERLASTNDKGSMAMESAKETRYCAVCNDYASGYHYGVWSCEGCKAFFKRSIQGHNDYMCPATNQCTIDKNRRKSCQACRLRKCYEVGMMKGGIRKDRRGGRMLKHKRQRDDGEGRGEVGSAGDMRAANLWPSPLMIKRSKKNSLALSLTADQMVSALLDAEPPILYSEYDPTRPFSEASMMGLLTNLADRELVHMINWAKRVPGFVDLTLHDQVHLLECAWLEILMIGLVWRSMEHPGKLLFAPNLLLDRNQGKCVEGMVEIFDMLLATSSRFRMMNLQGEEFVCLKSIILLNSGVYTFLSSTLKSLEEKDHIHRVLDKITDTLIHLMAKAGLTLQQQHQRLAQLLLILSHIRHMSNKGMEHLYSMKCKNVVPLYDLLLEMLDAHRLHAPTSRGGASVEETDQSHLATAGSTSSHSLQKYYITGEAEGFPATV

[17] = qHTS assay to identify small molecule antagonists of the estrogen receptor alpha (ER-alpha) signaling pathway using the BG1 cell line (AID 743080; calls by dose curve;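 note: BG1 cells stimulated with 17beta-estradiol alongside compound; nearly all actives have a fitted effect of over 25% in size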); settings: BG1Luc4E2 ERE-luciferase antagonist mode, luminescence; series mostly up to 70.3 µM
Outline: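 BG1-Luc-4E2 cells (endogenous full-length ER-alpha, stable 4×ERE-luciferase) were starved 5 days in phenol-red-free medium with 10% charcoal-stripped FBS, plated 24 h, then given compound plus 17beta-estradiol for 21.5 h at 37 C; ONE-Glo luminescence read after 30 min.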

Row | SMILES | outcome [1] | outcome [2] | Potency [3] | Potency (Aromatase (Homo sapiens)) | Potency [4] | Potency [5] | Potency [6] | Potency [7] | Potency [8] | Potency [9] | outcome [10] | outcome [11] | Potency [12] | Potency [13] | Potency [14] | Potency [15] | Potency [16] | Potency [17]
1 | O=C(O)c1ccncc1 | inactive | inactive | inactive | inactive | inactive | inactive | inactive | inactive | inactive | inactive | inactive | inactive | inactive | inactive |  |  |  | 
2 | CCOc1ccccc1O | inactive | inactive | inactive | inactive | inactive | inactive | inactive | inactive | inactive | inactive | inactive | inactive | inactive | inactive | inactive |  |  | 
3 | C=C[Si](OCC)(OCC)OCC | inactive | inactive | inactive | inactive | inactive | inactive | inactive |  | inactive | inactive | inactive | inactive | inactive |  | inactive |  |  | 
4 | COC(=O)C(C)(C)C | inactive | inactive | inactive | inactive | inactive | inactive | inactive | inactive | inactive | inactive | inactive | inactive |  |  | inactive | inactive |  | 
5 | CC(=O)Oc1cccc2c1C(=O)c1c(OC(C)=O)cc(C(=O)O)cc1C2=O | inactive | inactive | inactive | inactive | inactive | inactive | inactive |  | 15 µM (active) | inactive |  | inactive | inactive |  | inactive |  |  | 
6 | N#Cc1ccc(CC(=O)c2cccc(C(F)(F)F)c2)cc1 | inactive | inactive | inactive | inactive | inactive | inactive | inactive | inactive | inactive | inactive | inactive | inactive | inactive | inactive | inactive | inactive |  | 
7 | CCCCC(CC)COCCC#N (stereo not drawn) | inactive | inactive | inactive | inactive | inactive | inactive | inactive | inactive | inactive | inactive | inactive | inactive | inactive | inactive | inactive |  |  | 
8 | CC(CN=Cc1ccccc1O)N=Cc1ccccc1O (stereo not drawn) | inactive | inactive | inactive | inactive | inactive | 27.3 µM (active) | inactive | inactive |  | inactive | inactive | inactive | inactive | inactive | inactive | inactive |  | 
9 | CCCCCCCCOCCCN | inactive | inactive | inactive | inactive | inactive | inactive | inactive | inactive |  | 54.5 µM (active) | inactive | inactive | 49 µM (active) | inactive |  |  | inactive | inactive
10 | CC(=O)OCC(=O)[C@@]1(O)CC[C@H]2[C@@H]3CCC4=CC(=O)C=C[C@]4(C)[C@@]3(F)[C@@H](O)C[C@@]21C | inactive | inactive | inactive | inactive | inactive | inactive | inactive | inactive | inactive | inactive | inactive | inactive | inactive |  | inactive | inactive |  | 
11 | CCOc1cc(OCC)c(C(C)=O)cc1OCC | inactive | inactive |  | 26.8 µM (active) | 26.8 µM (active) |  | inactive | inactive |  | inactive | inactive |  | inactive | inactive |  | inactive | inactive | inactive
12 | FC1(F)C(F)(F)C(F)(F)C2(F)C(F)(C1(F)F)C(F)(F)C(F)(F)C1(F)C(F)(F)C(F)(F)C(F)(F)C(F)(F)C12F (stereo not drawn) | inactive | inactive | inactive | inactive | inactive | inactive | inactive | inactive | inactive | inactive | inactive | inactive | inactive | inactive | inactive | inactive |  | 
13 | C=C(C)C(=O)OCCCCCCCCCCOC(=O)C(=C)C | inactive | inactive | inactive | inactive | inactive | inactive | inactive | inactive | inactive | inactive | inactive |  | inactive | inactive | inactive | inactive |  | 
14 | CS(C)=O | inactive | inactive | inactive | inactive | inactive | inactive | inactive | inactive |  | inactive | inactive |  | inactive | inactive | inactive |  |  | 
15 | CCC(=O)O[C@@H]1C[C@H]2CC[C@]1(C)C2(C)C | inactive | inactive | inactive | inactive | inactive | inactive |  | inactive | inactive | inactive | inactive | inactive | inactive | inactive | inactive |  |  | 
16 | COc1ccc(CN(CCN(C)C)c2ncccn2)cc1 | inactive | inactive | inactive | inactive | inactive | inactive | inactive | inactive |  | inactive | inactive | inactive | inactive | inactive | inactive | inactive |  | 
17 | O=C(N[C@@H](Cc1ccccc1)[C@@H](O)C(=O)N1C[C@@H](O)[C@@H](O)C1)c1cc2cc(Cl)ccc2[nH]1 | inactive | inactive | inactive | inactive | inactive | inactive |  | inactive |  | inactive | inactive |  | inactive |  | inactive |  | inactive | inactive

Source: PubChem BioAssay (Tox21)
